The list is not random: actives were taken first. Their share in the collection is about 3%.
LmPK inh = qHTS Assay for Inhibitors of Leishmania Mexicana Pyruvate Kinase (LmPK); Q27686; purified LmPK, Kinase-Glo ATP luminescence, 1 h; Potency, µM (doses to about 57.5 µM), for the others: at the top dose activity change, negative = inhibition, most hits filed as inhibitors; 290,000 compounds, 0.37% hits
Target sequence (Q27686 whole entry, looked up): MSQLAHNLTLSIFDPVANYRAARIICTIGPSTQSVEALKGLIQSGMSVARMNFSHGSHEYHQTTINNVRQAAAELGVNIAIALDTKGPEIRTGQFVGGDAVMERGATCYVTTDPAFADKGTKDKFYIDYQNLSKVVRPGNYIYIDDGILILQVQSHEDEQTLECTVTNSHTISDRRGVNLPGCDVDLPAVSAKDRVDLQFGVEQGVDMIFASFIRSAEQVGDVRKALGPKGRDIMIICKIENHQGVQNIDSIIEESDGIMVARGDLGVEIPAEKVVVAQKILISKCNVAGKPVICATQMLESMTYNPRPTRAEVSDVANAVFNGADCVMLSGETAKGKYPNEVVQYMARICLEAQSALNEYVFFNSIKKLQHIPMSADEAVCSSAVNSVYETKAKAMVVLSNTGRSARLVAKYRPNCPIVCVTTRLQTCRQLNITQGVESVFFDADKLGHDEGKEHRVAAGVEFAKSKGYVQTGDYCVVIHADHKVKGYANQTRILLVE
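Screened at intermediate enzyme activity to detect both inhibitors and activators: LmPK at 0.1 nM, with a 0.5 nM enzyme column as activation reference. PEP 0.5 mM, ADP 0.1 mM; ATP detected by luminescence after 1 h.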
Sm TGR inh = qHTS Assay for the Inhibitors of Schistosoma Mansoni Peroxiredoxins. Schistosoma mansoni thioredoxin glutathione reductase (TGR), Q962Y6. Potency, µM (doses to about 114 µM), for inactives: top-dose activity change, negative = inhibition, actives largely listed as inhibitors. 360,000 compounds, 3% hits. purified TGR, DTNB reduction, TNB absorbance 405 nm; further: nearly all actives have a fitted effect of over 60% in size
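Kinetic colorimetric format: TGR-catalysed, NADPH-driven DTNB reduction monitored via TNB absorbance. Enzyme dispensed at 20 nM; compound exposure 15 min at room temperature before reaction start.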
TbPYK inhibitor = qHTS of Trypanosoma Brucei Inhibitors; pyruvate kinase (Trypanosoma brucei), Q57TT1; TbPYK enzyme, Kinase-Glo Plus ATP luminescence, 45 min; Potency, µM (doses to about 76.8 µM), for the others: at the top dose activity, negative = inhibition, usual class: inhibitors; 410,000 compounds, 0.12% hits; further: nearly all actives have a fitted effect of over 50% in size
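Enzyme and substrate buffer are dispensed first and compound is pin-transferred. ADP at 130 uM final then starts the reaction, which runs 45 min at room temperature. Detection reagent is added for 10 min before luminescence is imaged.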
RE007 growth inh = qHTS Assay for Inhibitors of the HIV-1 protein Vpr. S. pombe RE007 Vpr strain, BacTiter-Glo ATP luminescence, 24 h. Potency, µM (series often up to 92.2 µM), for inactives: at the top dose activity change, negative = less growth, actives largely listed as inhibitors. 360,000 compounds, 0.21% hits. AID 651644, 2012; active means well fitted falling curve with a large enough effect; inconclusive means small, poorly fitted or top-dose-only effect; inactive means no such curve, though single readings can be large or run the other way; further: nearly all actives have a fitted effect of over 50% in size
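Fission yeast strain RE007, carrying one chromosomally integrated HIV-1 vpr copy, was seeded at OD 0.01 in PMG+AL medium with 23 nL pinned compound. After 24 h at 30 °C and 99% humidity, viability was read by BacTiter-Glo luminescence.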
* = called active by the depositor; ? = inconclusive; · = no result shown; [ ] = another dose, or the depositor's remark. Unless noted, the call rests on the fitted dose curve; in most records, active means well fitted curve in the direction sought with a large enough effect; inconclusive means small, poorly fitted or top-dose-only effect, or another doubt; inactive means no such curve, though single readings can be large; an effect the other way counts as inactive or inconclusive. On the % scale 0 is the no-effect control and ±100 the full control effect; potency means the concentration at half of the fitted maximal effect.

SMILES | LmPK inh | Sm TGR inh | TbPYK inhibitor | RE007 growth inh
O=C(Cn1ncc(Cl)c(Cl)c1=O)N1CCc2ccccc21 | 0% | 16µM* | 0% | 0%
COc1ccc(-c2noc(-c3ccc4c(c3)OCO4)n2)cc1 | -4% | 11% | -2% | -11%
Cc1ccc(S(=O)(=O)Nc2cc(-c3nn(C)c(=O)c4ccccc34)ccc2N2CCOCC2)cc1 | -10% | 56µM* | -9% | -7%
O=C(NCC[C@H]1CC[C@@H](NC(=O)C2CCOCC2)[C@@H](CO)O1)Nc1ccc(Cl)cc1 | · | · | · | -12%
COc1ccc(N2C(=O)C3CC(C)=C(C)CC3C2=O)c(OC)c1 (stereo not drawn) | -3% | 3% | -1% | -6%
O=c1cc(-c2ccccc2)n2c(SCc3ccccc3Cl)nnc2[nH]1 | · | -1% | 3% | ·
O=C(CCNc1ccc(Cl)cc1)c1cccs1 | -4% | 16µM* | 0% | ?
COc1ccc2nc(NC(=O)c3cc(C)oc3C)sc2c1 | 25µM* | -8% | -23% | ?
O=C(NCc1ccccc1)C1=C[C@H](c2ccc(Br)cc2)C[C@H](OCCCCO)O1 | · | · | 0% | 6%
CCc1ccc(NC(=O)CSc2nc(C)c(C(=O)Nc3ccccc3)c(-c3ccc(OC)c(OC)c3)c2C#N)cc1 | · | 0% | -9% | ·
CN1C(=O)NC(=O)/C(=C/c2ccc([N+](=O)[O-])o2)C1=O | -28% | 5µM* | ? | -28%
Cn1c(=O)n(C)c2cc(NC(=O)CCl)ccc21 | 1% | 18µM* | -5% | 4%
CCOC(=O)/C=C/C(=O)OCC(=O)Nc1ccc(Cl)cn1 | 9% | 0% | -6% | ?
C#CCOc1ccc(Br)cc1C(c1c(C)[nH][nH]c1=O)c1c(C)[nH][nH]c1=O | -5% | 45µM* | 8% | -8%
COc1ccc(CCNC(=O)C2CCC(CNS(=O)(=O)c3ccc(C)cc3)CC2)cc1OC (stereo not drawn) | · | 4% | 0%[15.4 µM] | ·
Cc1ccc(NC(=O)c2c(C)nn(-c3ccccc3)c2-n2cccc2)c(Cl)c1 | · | -9% | -11% | ·
O=C(c1ccccc1)c1cc(F)c(N2CCOCC2)cc1Cl | -3% | -18% | 3% | 40µM*
Cc1ccc2cc3cc(C(=O)N4CCN(C(=O)c5ccco5)CC4)sc3nc2c1 | 0% | 45µM* | -18% | 9%
Cc1ccc(N(CC(=O)NCC2CCCO2)C(=O)CCC(=O)Nc2ccccn2)cc1C (stereo not drawn) | -2% | 79µM* | 0% | -14%
Cc1occc1C(=O)N/N=C/c1cccs1 | 14µM* | 6% | -17% | -20%
Cc1ccc(CN(Cc2ccco2)C(=O)COc2ccc(Cl)cc2)o1 | · | -17% | 1% | ·
CCOC(=O)c1c(NC(=O)c2cc(=O)c3cc(C)ccc3o2)sc2c1CCCC2 | · | -2% | 11% | ·
COc1ccc(OC)c(CCNC(=O)c2c(C)nn(-c3ccc(F)cc3)c2-n2cccc2)c1 | · | 8% | 2% | ·
Cn1cnnc1SCc1ccc(-c2ccc(Br)cc2)o1 | -8% | 25µM* | 1% | -27%
CCC(CO)Oc1cc(NCc2ccccc2)c2ncn(C(C)C)c2c1 (stereo not drawn) | · | · | -10% | -10%
SMILES | LmPK inh | Sm TGR inh | TbPYK inhibitor | RE007 growth inh
O=C(CCc1ccc(O)c(O)c1)N/N=C/c1ccc2c(c1)OCO2 | ? | 11µM* | -18% | 9%
CCOC(=O)c1cccc(NC(=O)CC2C(=O)N(c3ccc(Cl)cc3)C(=O)N2C2CCCC2)c1 (stereo not drawn) | · | -6% | -4% | ·
CC(C)CNc1ncnc2c1ncn2[C@H]1CN(CCN2CCOCC2)C[C@@H](CO)O1 | · | · | -6% | 1%
COc1ccc(C2=NN(C(=O)c3ccco3)C(c3cc4ccccc4nc3Cl)C2)cc1 (stereo not drawn) | 2% | 45µM* | -7% | -1%
O=C(Cn1c2ncccc2c(=O)n1-c1ccccc1)NCc1ccccc1Cl | · | 0% | -5% | ·
Cc1ccc(OCC(=O)Nc2nnc(S(=O)(=O)N3CCc4ccccc43)s2)cc1 | · | 1% | 3% | ·
C=CCOc1c(Br)cc(C2C3=C(CCCC3=O)N(C)C3=C2C(=O)CCC3)cc1OCC | 0% | 3% | -3% | -11%
O=C(NCc1ccco1)/C(=C/C=C/c1ccccc1)NC(=O)c1ccco1 | 1% | 25µM* | 0% | 4%
CCCCn1c(Cc2ccccc2)n[nH]c1=S | ? | 1% | 11µM* | 2%
COCCn1nnnc1C(c1ccc(O)c(OC)c1)N1CCc2ccccc2C1 (stereo not drawn) | 20% | 0.35µM* | -24% | 19%
Cc1csc(=O)n1CCC(=O)OCC(=O)NCc1ccc(Cl)cc1Cl | · | -1% | -1% | 10%
Cc1ccccc1OCCn1c(CCNC(=O)C2CCCCC2)nc2ccccc21 | · | 8% | 4% | ·
CCOC(=O)c1ccc(S(=O)(=O)N2CCN(C(C)=O)CC2)cc1 | -3% | 8% | -15% | -13%
Cc1ccc(C)c(S(=O)(=O)N2CCN(Cc3cc4c(cc3O)OCO4)CC2)c1 | · | 0.63µM* | 1% | -20%
O=C(CC1N=C2c3ccccc3N=C(SCc3ccc(Cl)cc3)N2C1=O)NCCc1ccccc1 (stereo not drawn) | · | 7% | 5% | ·
COc1ccc(-n2ccn(CC(=O)NCCc3ccccc3)c(=O)c2=O)cc1OC | · | 22% | 1% | ·
CN(C)c1ccc(/C=C(\C#N)c2ccccn2)cc1 | 10µM* | -13% | ? | ?
COC(=O)C1=C(c2ccc(C(C)=O)cc2)C[C@@H]2CC[C@H]1N2C(=O)NC(C)C | · | 35µM* | 0% | -1%
O=C(O)CCc1ccc(-c2ccc(Cl)cc2)n1CC(=O)Nc1ccccc1 | -1% | ? | 2% | 2%
C=C1C(=O)[C@@]23[C@H](O)C[C@@H]4C(C)(C)CC[C@H](O)[C@]4(C)[C@@H]2C[C@H](O)[C@@H]1[C@H]3O | 5% | 10µM* | -5% | 2%
CCOC(=O)c1c(NC(=O)c2cc(CC)on2)sc(C)c1C | · | -2% | -17% | ·
O=[N+]([O-])c1ccc(S(=O)(=O)Nc2nnc(C(F)(F)F)s2)cc1 | 0% | 14µM* | -1% | -12%
O=[N+]([O-])c1cc2oc3c(c2c(C=NCc2ccncc2)c1O)CCCC3 | 14µM* | ? | ? | ?
O=C(OC[C@H]1O[C@@H](OC(=O)c2cc(O)c(O)c(OC(=O)c3cc(O)c(O)c(O)c3)c2)[C@H](OC(=O)c2cc(O)c(O)c(OC(=O)c3cc(O)c(O)c(O)c3)c2)[C@@H](OC(=O)c2cc(O)c(O)c(OC(=O)c3cc(O)c(O)c(O)c3)c2)[C@@H]1OC(=O)c1cc(O)c(O)c(OC(=O)c2cc(O)c(O)c(O)c2)c1)c1cc(O)c(O)c(OC(=O)c2cc(O)c(O)c(O)c2)c1 | · | 45µM* | · | ·
C=CCNC(=O)/C(=C/c1ccco1)NC(=O)c1ccc(Br)o1 | 8% | 20µM* | -10% | 3%

Compound activity: PubChem, National Center for Advancing Translational Sciences (NCATS)
